PubChem BioAssay (Tox21)
Inconclusive results are not listed. Calls of active or inactive are those of the source. Unless noted, calls come from the whole dose curve; as a rule, active = well fitted curve in the direction sought with a large enough effect in the repeat runs; inconclusive = weak or mixed curves; inactive = no such curve, though single readings can be large; an effect the other way counts as inactive or inconclusive.

Assays:
[1] = qHTS assay to identify small molecule agonists of H2AX (AID 1224845; active = well fitted activation curve with a large enough effect in the signal ratio in the repeat runs, not every such curve was filed as active; the % refers to the signal ratio)
In short: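 Phospho-H2AX Ser139 measured by HTRF (ex 320 nm; em 665 and 620 nm) after 24 hr antibody incubation. Compounds, 15 concentrations, 0.76% DMSO, were applied to CHO-K1 cells for 3hr at 37C before lysis.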

[2] = qHTS assay to identify small molecule agonists of the hypoxia (HIF-1) signaling pathway (AID 1224846; active = well fitted activation curve with a large enough effect in the signal ratio in the repeat runs, not every such curve was filed as active; the % refers to the signal ratio)
In short: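 HRE-bla ME-180 beta-lactamase reporter cells in medium with 0.5% dialyzed FBS, pre-incubated 5 h then exposed to compounds 17 h at 37C, 5% CO2; reporter induction read with CCF4-AM FRET substrate.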

[3] = qHTS assay to identify small molecule agonists of H2AX - cell viability counter screen (AID 1224847; calls by dose curve; note: top concentration of the series differs between compounds; nearly all actives have a fitted effect of over 30% in size)
In short: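 Read-out: CellTiter-Glo luminescence, 30 min RT. Cells: wild-type CHO-K1, 1000/well, 10% FBS, plated overnight at 37C. Treatment: 15 concentrations, 3 hr, 37C, 0.76% DMSO.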

[4] = qHTS RealTime-Glo MT Cell Viability Assay in HepG2 cells - 24 hour (AID 1224867); note: nearly all actives have a fitted effect of over 50% in size
In short: (§1)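 HepG2 cells were seeded at 600 cells/well together with NanoLuc luciferase and a cell-permeant prosubstrate, preincubated 5 h at 37 C/5% CO2, then pin-dosed with compounds in DMSO. Nonlytic luminescence from viable cells was read at each time point.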

[5] = qHTS RealTime-Glo MT Cell Viability Assay in HEK293 cells - 32 hour (AID 1224868); note: top concentration of the series differs between compounds; nearly all actives have a fitted effect of over 50% in size
In short: (§2)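 HEK293 cells were seeded at 600 cells/well together with NanoLuc luciferase and cell-permeant prosubstrate, preincubated 5 h at 37 C/5% CO2, then given compound in DMSO by pintool. Luminescence from viable-cell prosubstrate reduction was read repeatedly over 40 h.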

[6] = A CellTox Green Cytotoxicity Assay to monitor cytotoxicity in HEK293 cells - 0 hour (AID 1224869); note: nearly all actives have a fitted effect of over 50% in size
In short: (§3)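 HEK293 cells, 600/well, were preincubated 5 hours and then exposed to compounds at 37 C for up to 40 hours. A cell-impermeant cyanine dye staining dead-cell DNA was read by fluorescence at 0, 8, 16, 24, 32 and 40 h time points.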

[7] = qHTS RealTime-Glo MT Cell Viability Assay in HepG2 cells - 40 hour (AID 1224870); note: nearly all actives have a fitted effect of over 50% in size
In short: (§4)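 Real-time viability: cells seeded at 600 per well together with NanoLuc and cell-permeant prosubstrate, compounds added after 5 h incubation. Luminescence tracked at 0, 8, 16, 24, 32 and 40 h of exposure.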

[8] = A CellTox Green Cytotoxicity Assay to monitor cytotoxicity in HEK293 cells - 40 hour (AID 1224871); note: nearly all actives have a fitted effect of over 45% in size
In short: as §3

[9] = qHTS RealTime-Glo MT Cell Viability Assay in HEK293 cells - 16 hour (AID 1224872)
In short: as §2

[10] = qHTS RealTime-Glo MT Cell Viability Assay in HepG2 cells - 8 hour (AID 1224873); note: nearly all actives have a fitted effect of over 55% in size
In short: as §4

[11] = qHTS RealTime-Glo MT Cell Viability Assay in HEK293 cells - 40 hour (AID 1224874); settings: RealTime-Glo luminescence; max response: active compounds read low; note: nearly all actives have a fitted effect of over 50% in size
In short: (§5)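 600 cells/well were plated with the nonlytic NanoLuc/prosubstrate reagent, pre-incubated 5 h, then given 23 nL of compound in DMSO. Incubation at 37 C for 40 h, with luminescence from viable-cell-reduced substrate read repeatedly from 0 h.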

[12] = A CellTox Green Cytotoxicity Assay to monitor cytotoxicity in HEK293 cells - 24 hour (AID 1224875); note: series mostly up to about 77 µM; nearly all actives have a fitted effect of over 45% in size
In short: as §3

[13] = A CellTox Green Cytotoxicity Assay to monitor cytotoxicity in HepG2 cells - 16 hour (AID 1224876); note: nearly all actives have a fitted effect of over 45% in size
In short: (§6)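 HepG2 cells, 600/well, preincubated 5 h with CellTox Green dye, then exposed to Tox21 compounds in DMSO at 37 C for up to 40 h. Dead-cell DNA fluorescence read at the indicated time point.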

[14] = qHTS RealTime-Glo MT Cell Viability Assay in HepG2 cells - 32 hour (AID 1224877); note: nearly all actives have a fitted effect of over 55% in size
In short: as §1

[15] = A CellTox Green Cytotoxicity Assay to monitor cytotoxicity in HepG2 cells - 24 hour (AID 1224878); note: nearly all actives have a fitted effect of over 45% in size
In short: as §6

[16] = A CellTox Green Cytotoxicity Assay to monitor cytotoxicity in HepG2 cells - 40 hour (AID 1224879); note: nearly all actives have a fitted effect of over 40% in size
In short: as §6

[17] = qHTS RealTime-Glo MT Cell Viability Assay in HEK293 cells - 0 hour (AID 1224880)
In short: as §5

[18] = A CellTox Green Cytotoxicity Assay to monitor cytotoxicity in HEK293 cells - 32 hour (AID 1224881); note: nearly all actives have a fitted effect of over 40% in size
In short: as §3
% is set by controls: 0 for no effect and ±100 for the full control effect.

CCCCC1=NC2(CCCC2)C(=O)N1Cc1ccc(-c2ccccc2-c2nn[nH]n2)cc1
inactive: Potency [1] | Potency [2] | Potency [3] | Potency [4] | Potency [5] | Potency [6] | Potency [7] | Potency [8] | Potency [9] | Potency [10] | max response [11] -1.18% | Potency [12] | Potency [13] | Potency [14] | Potency [15] | Potency [16] | Potency [17] | Potency [18]

CCO[Si](CCCCl)(OCC)OCC
inactive: Potency [1] | Potency [2] | Potency [3] | Potency [4] | Potency [5] | Potency [6] | Potency [7] | Potency [8] | Potency [9] | Potency [10] | max response [11] 0.203% | Potency [12] | Potency [14] | Potency [15] | Potency [16] | Potency [17] | Potency [18]

O=P(O)(OCc1ccccc1)OCc1ccccc1
inactive: Potency [1] | Potency [2] | Potency [3] | Potency [4] | Potency [5] | Potency [6] | Potency [7] | Potency [8] | Potency [9] | Potency [10] | max response [11] 2.99% | Potency [12] | Potency [13] | Potency [14] | Potency [15] | Potency [16] | Potency [17] | Potency [18]

Cc1[nH]c(C)c(Cl)c(=O)c1Cl
inactive: activation (H2AX phosphorylation) [1] 1.85% [at 31.6 µM] | activation [2] -0.25% [at 15.8 µM] | activity change, negative = cytotoxicity [3] -0.294% [at 31.6 µM] | activity change, negative = cytotoxicity [4] 3.53% [at 15.8 µM] | activity change, negative = cytotoxic [5] -20.8% [at 15.8 µM] | cytotoxicity [6] 2.83% [at 15.8 µM] | activity change, negative = cytotoxic [7] 1.26% [at 15.8 µM] | cytotoxicity increase [8] -3.34% [at 15.8 µM] | activity change, negative = cytotoxicity [9] -23.6% [at 15.8 µM] | viability change, negative = cytotoxic [10] 0.139% [at 15.8 µM] | max response [11] -19.8% | cytotoxicity increase [13] -3.96% [at 15.8 µM] | activity change, negative = cytotoxic [14] 3.22% [at 15.8 µM] | cytotoxicity [15] -5.69% [at 15.8 µM] | activity change, negative = cytotoxicity [17] 7.46% [at 15.8 µM] | cytotoxicity increase [18] -3.98% [at 15.8 µM]

CCCCC
inactive: Potency [1] | Potency [2] | Potency [3] | Potency [4] | Potency [5] | Potency [7] | Potency [9] | Potency [10] | max response [11] 0.575% | Potency [13] | Potency [14] | Potency [15] | Potency [16] | Potency [17]

CCC(C)c1cc(C(C)(C)C)c(O)c(C(C)(C)C)c1 (stereo unspecified)
inactive: Potency [1] | Potency [2] | Potency [3] | Potency [4] | Potency [5] | Potency [6] | Potency [7] | Potency [9] | Potency [10] | max response [11] 0.103% | Potency [14] | Potency [15] | Potency [16] | Potency [17]

Nc1ncn([C@H]2C[C@H](O)[C@@H](CO)O2)c(=O)n1
inactive: Potency [1] | Potency [2] | Potency [3] | Potency [4] | Potency [5] | Potency [6] | Potency [7] | Potency [8] | Potency [9] | Potency [10] | max response [11] 2.14% | Potency [12] | Potency [13] | Potency [14] | Potency [15] | Potency [16] | Potency [17] | Potency [18]

Cc1ccccc1S(=O)(=O)O
inactive: Potency [1] | Potency [2] | Potency [3] | Potency [4] | Potency [5] | Potency [6] | Potency [7] | Potency [8] | Potency [9] | Potency [10] | max response [11] 3.84% | Potency [14] | Potency [15] | Potency [17] | Potency [18]

c1ccc(CNCCNCc2ccccc2)cc1
inactive: Potency [1] | Potency [2] | Potency [3] | Potency [4] | Potency [5] | Potency [6] | Potency [7] | Potency [8] | Potency [9] | Potency [10] | max response [11] 7.91% | Potency [12] | Potency [13] | Potency [14] | Potency [15] | Potency [17] | Potency [18]

CC(CC=O)c1ccccc1 (stereo unspecified)
inactive: Potency [1] | Potency [2] | Potency [3] | Potency [4] | Potency [5] | Potency [6] | Potency [7] | Potency [8] | Potency [9] | Potency [10] | max response [11] 0.684% | Potency [12] | Potency [13] | Potency [14] | Potency [15] | Potency [16] | Potency [17] | Potency [18]

Cc1ccc(C(C)OC(=O)C2(C)CCC(C(=O)O)C2(C)C)cc1 (stereo unspecified)
inactive: Potency [1] | Potency [2] | Potency [3] | Potency [4] | Potency [5] | Potency [6] | Potency [7] | Potency [8] | Potency [9] | Potency [10] | max response [11] 8.96% | Potency [13] | Potency [14] | Potency [15] | Potency [16] | Potency [17] | Potency [18]

CN(C)CCN(Cc1ccc(Cl)cc1)c1ccccn1
inactive: Potency [1] | Potency [2] | Potency [3] | Potency [4] | Potency [5] | Potency [6] | Potency [7] | Potency [8] | Potency [9] | Potency [10] | max response [11] -11% | Potency [12] | Potency [14] | Potency [15] | Potency [16] | Potency [17] | Potency [18]

O=C1OC(=O)C2C3C=CC(C3)C12 (stereo unspecified)
inactive: Potency [1] | Potency [2] | Potency [3] | Potency [4] | Potency [5] | Potency [6] | Potency [7] | Potency [8] | Potency [9] | Potency [10] | max response [11] 12.9% | Potency [12] | Potency [13] | Potency [14] | Potency [15] | Potency [16] | Potency [17] | Potency [18]

O=C(O)c1ccccc1Cl
inactive: Potency [1] | Potency [2] | Potency [3] | Potency [4] | Potency [6] | Potency [7] | Potency [8] | Potency [9] | Potency [10] | max response [11] -1.6% | Potency [12] | Potency [13] | Potency [14] | Potency [15] | Potency [16] | Potency [17] | Potency [18]

CC(=O)c1cccc([N+](=O)[O-])c1
inactive: Potency [1] | Potency [2] | Potency [3] | Potency [4] | Potency [5] | Potency [6] | Potency [7] | Potency [8] | Potency [9] | Potency [10] | max response [11] 3.17% | Potency [12] | Potency [13] | Potency [14] | Potency [15] | Potency [17] | Potency [18]
